# From PubChem
# HT1080 IDH1KD tx = kills HT-1080 cells with IDH1 knockdown | HT-1080 IDH1 knockdown viability, ATP luminescence, 48 h | Potency, µM (series often up to 46.1 µM), for the others: at the top dose activity, negative = toxicity, most hits filed as cytotoxic | 360,000 compounds, 2% hits | AID 686971;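 further: 0% = DMSO wells and -100% = cell-free medium wells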
#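 % activity derives from luminescence (CellTiter-Glo), normalised to DMSO and no-cell wells. HT-1080-IDH1KD cells, 750/well, had 48 h compound exposure at 37 °C.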
# TGFb inhibitor = TGF-b pathway inhibition. 410,000 compounds, 1.2% hits. HepG2 CAGA-GFP TGF-b/SMAD3 reporter, GFP fluorescence, 18 h; TGF-beta stimulated, 500 pg/mL final. Potency, µM (doses to about 46.1 µM), for the others: at the top dose activity, negative = inhibition, actives largely listed as inhibitors; further: on the % scale 0 is the no-effect control and ±100 the full control effect; nearly all actives have a fitted effect of over 65% in size
#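 GFP signal (ex488/em500-530) from TGF-beta-stimulated HEPG2 CAGA-GFP cells, 500 pg/mL final, 18 h at 37 degrees C in DMEM plus 1% FBS, normalized to unstimulated and DMSO-stimulated controls.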
# TDP1 cell CPT = DT40-hTDP1 cell growth loss with CPT. 420,000 compounds, 12% hits. AID 686979. Potency, µM (top dose mostly 46.2 µM), without a hit: at the top dose activity change, negative = growth inhibition, usual class: inhibitors. chicken DT40 Tdp1-/-;hTDP1 cells + 20 nM CPT, ATP luminescence, 48 h; further: on the % scale 0 is the no-effect control and ±100 the full control effect; nearly all actives have a fitted effect of over 55% in size
#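 Chicken DT40 Tdp1-/- cells complemented with human TDP1, 400 cells/well, exposed to compounds plus 20 nM camptothecin for at least 48 h at 37 C; viability read as ATP content by CellTiter-Glo luminescence.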
# HT1080-NT tox = kills 2HG-producing HT-1080-NT fibrosarcoma cells; HT-1080-NT fibrosarcoma viability, CellTiter-Glo ATP luminescence, 48 h; Potency, µM (series often up to 46.1 µM), without a hit: at the highest dose activity, negative = less viability, actives largely listed as cytotoxic; 360,000 compounds, 1.6% hits;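 further: NT is the 2HG producing partner of a matched IDH1 knockdown line; 0% = DMSO-treated cells and -100% = media-only wells without cells; nearly all actives have a fitted effect of over 55% in size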
#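 HT-1080-NT fibrosarcoma cells (2HG-overproducing), 750 cells/well in RPMI with 5% FBS, dosed after 2 h and incubated 48 h at 37C. CellTiter-Glo luminescence normalized to DMSO and no-cell wells; concentration-response curves fitted and classed.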
# HepG2 viability = HepG2 cytotoxicity, counter-screen for TGF-b inhibitors. HepG2 CAGA-GFP viability, ATP luminescence, 18 h. 410,000 compounds, 0.76% hits. Potency, µM (titrated, usually from 46.1 µM), without a hit: at the highest dose activity change, negative = cytotoxicity, usual class: cytotoxic. AID 588856
#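 CellTiter-Glo luminescence gave cytotoxicity after 18 hours at 37 degrees C. The cells were HepG2 CAGA-GFP in 1% FBS DMEM, stimulated with 500 pg/mL TGF-beta after compound addition. %Activity was normalised to no-cell wells (complete cell-killing) and DMSO (no toxicity), and curves were fitted and classified.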
# DT40 TDP1 no CPT = qHTS for Inhibitors of human tyrosyl-DNA phosphodiesterase 1 (TDP1): qHTS in cells in absence of CPT; DT40 Tdp1-/- hTDP1 cells, no CPT, ATP luminescence, 48 h; Potency, µM (titrated, usually from 46.2 µM), without a hit: at the top dose activity change, negative = growth inhibition, actives largely listed as inhibitors; 420,000 compounds, 15% hits; AID 686978, 2013; further: on the % scale 0 is the no-effect control and ±100 the full control effect; nearly all actives have a fitted effect of over 55% in size
#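 Compound effects on proliferation are scored in DT40 Tdp1-/-;hTDP1 cells in the absence of CPT. ATP levels (CellTiter-Glo luminescence) are recorded after a ≥48 hr, 37 °C incubation.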
# Active calls of the source: *; ? = inconclusive; · = not tested or not shown. Only some compounds are listed: those with a hit (about 17% of all), similar ones and a draw of the others. The call rests on the fitted dose curve; in most records, active means well fitted curve in the direction sought with a large enough effect; inconclusive means small, poorly fitted or top-dose-only effect, or another doubt; inactive means no such curve, though single readings can be large; an effect the other way counts as inactive or inconclusive. Potency means the concentration at half of the fitted maximal effect.
SMILES,HT1080 IDH1KD tx,TGFb inhibitor,TDP1 cell CPT,HT1080-NT tox,HepG2 viability,DT40 TDP1 no CPT
COCCCNC(=O)Cn1c(=O)n(-c2ccc(C)cc2)c(=O)c2c1c1cc(C)ccc1n2C,·,-7%,-28%,·,7%,?
COc1cc(NC(=O)COCc2cc(-c3ccc(F)cc3)on2)cc(OC)c1OC,·,?,13µM*,·,-9%,9.2µM*
COCCNC(=O)c1oc2ccc3c(c2c1C)C(O)CC(C)(C)O3 (configuration not stated),20%,7%,1%,14%,7%,11%
CCOc1cc(CNC(=O)c2ccc3nc(C(C)C)oc3c2)cc(OCC)c1OCC,·,3%,23µM*,·,0%,18µM*
CC(=O)Nc1cccc(C(=O)OCC(=O)Nc2c(C)nn(-c3ccccc3)c2C)c1,2%,3%,4%,0%,-5%,-9%
Cc1ccc(C(=O)Nc2cccc(C(=O)NCc3ccccc3)c2)cc1,?,-12%,?,?,-18%,-24%
CCCN1CNc2c(c(=O)[nH]c(=S)n2CCc2ccc(Cl)c(Cl)c2)C1,14%,·,?,2%,·,?
CCCCC1CCC(C(=O)N(CCCC)c2c(N)n(CCCC)c(=O)[nH]c2=O)CC1 (configuration not stated),-9%,2%,12µM*,-13%,1%,21µM*
CCOC(=O)c1cc(-c2ccccc2)sc1NC(=O)c1cc(OC)c(OC)c(OC)c1,3%,11%,?,3%,17%,18µM*
Cc1ccc(Nc2ccc(C(F)(F)F)cc2[N+](=O)[O-])cc1,9%,8%,-20%,8%,3%,-12%
COc1cc(OC)c(C(=O)NCCCn2ccnc2)cc1OC,10%,-10%,6%,11%,-5%,12%
CNc1nc(SCc2ccccc2Cl)nc2c1CCCC2,33µM*,?,?,?,-40%,?
CCOC(=O)c1sc(N2C(=O)C(O)=C(C(=O)c3ccc(C)o3)C2c2ccc(OC)c(OC)c2)nc1C (configuration not stated),6%,-4%,23µM*,7%,5%,?
O=C(c1ccc2c(c1)OCCO2)N1CCN(c2nc(-c3cccs3)nc3ccccc23)CC1,-11%,·,11µM*,-19%,·,11µM*
Cn1c(-c2ccccc2)c(C(=O)CCl)c2ccccc21,10µM*,?,2.6µM*,15µM*,-55%,3.3µM*
COc1ccccc1NC(=O)CSC1=Nc2ccccc2C2=NC(CC(=O)NCCc3ccccc3)C(=O)N12 (configuration not stated),·,-26%,?,·,-11%,?
CCOC(=O)CSC1=C(C#N)C(=O)NC(c2ccc(OC)cc2)S1 (configuration not stated),13%,-6%,15µM*,17%,3%,15µM*
O=C(c1ccc(F)cc1)c1cn(Cc2ccccc2)c2cc3c(cc2c1=O)OCO3,·,3%,?,·,-7%,?
CC[C@H](C)[C@@H](CN[C@H](C)CNC)NCCC(c1ccccc1)c1ccccc1,?,?,5.2µM*,?,22µM*,3.7µM*
CCC(C)(C)C1CCc2[nH]nc(C(=O)NCc3ccccn3)c2C1 (configuration not stated),3%,?,15µM*,4%,-33%,23µM*
O=C(Cn1ncc2c3ccccc3n(Cc3ccccc3F)c2c1=O)NCCc1ccc(Cl)cc1,·,0%,?,·,0%,-24%
O=[N+]([O-])c1ccc(Oc2cccc(C(F)(F)F)c2)nc1,1%,13%,13µM*,6%,-12%,?
Cc1c(C(=O)N2CCN(c3ccccn3)CC2)cccc1[N+](=O)[O-],5%,0%,-8%,12%,69%,4%
Cc1nn(C(C)(C)C)c(OC(=O)c2cccs2)c1S(=O)(=O)c1ccccc1,?,?,-25%,21µM*,-74%,?
O=S(=O)(NCC1CCCO1)c1ccc(S(=O)(=O)N(Cc2ccc(F)cc2)C2CCCCC2)cc1 (configuration not stated),1%,-2%,?,2%,-18%,?
SMILES,HT1080 IDH1KD tx,TGFb inhibitor,TDP1 cell CPT,HT1080-NT tox,HepG2 viability,DT40 TDP1 no CPT
O=C(O)c1cccc(N=C2NC(=O)C(CO)(CO)S2)c1,22%,2%,-1%,17%,4%,-5%
COc1ccc(/C=N/NC(=O)c2ccc(Br)cc2)cc1CN1CCOCC1,14%,0%,14%,0%,-11%,-14%
COc1ccc(NC(=O)CN(c2ccccc2OC)S(C)(=O)=O)c(OC)c1,·,-9%,-1%,·,4%,-13%
COc1ccc(N2CCN(C(=O)Cc3nn(C)c(=O)c4ccccc34)CC2)cc1,-6%,-7%,?,-1%,-4%,?
CCOC(=O)c1c(NC(=O)c2ccc(S(=O)(=O)N3CCC(C)CC3)cc2)sc2c1CCN(C)C2,·,46%,3.7µM*,·,-74%,3.7µM*
CC1OC(OC2C(CO)OC(OCC3OC(OC(=O)[C@@]45CCC(C)(C)C[C@@H]4C4=CC[C@@H]6[C@@]7(C)CCC(OC8OCC(O)C(O)C8OC8OC(C)C(O)C(O)C8O)[C@@](C)(CO)C7CC[C@@]6(C)[C@]4(C)CC5)C(O)C(O)C3O)C(O)C2O)C(O)C(O)C1O (some centres not stated),12%,0%,-7%,17%,10%,?
N#Cc1nc(N2CCCCC2)nc(N2CCOCC2)n1,-18%,-15%,13µM*,-15%,6%,16µM*
CCCNC(=O)c1ccc(N2CCC3(CC2)CC(c2ccccc2)=NO3)c(NC(=O)c2cccc(C)c2)c1,-5%,5%,8.2µM*,-2%,-7%,?
CCn1c(=N)n(CC(O)c2ccco2)c2ccccc21 (configuration not stated),-3%,15%,-7%,-14%,-10%,-15%
COc1ccc(OC)c(S(=O)(=O)N2CCC(C(=O)Nc3cccc(C(F)(F)F)c3)CC2)c1,-28%,3%,18µM*,-25%,-17%,15µM*
CC1(C(=O)Nc2ccc3c(c2)OCCO3)CCN1Cc1ccc2ccccc2c1 (configuration not stated),?,?,?,?,-6%,-64%
CCc1ccc(NC(=O)[C@H](Cc2c[nH]c3ccccc23)NC(=O)[C@@H]2Cc3ccccc3CN2)cc1,?,-2%,18µM*,?,-68%,?
Nc1cc(=O)[nH]c(SCC(=O)N2N=C(c3ccc(Cl)cc3)CC2c2ccco2)n1 (configuration not stated),-19%,-7%,18µM*,-19%,7%,?
CCCC(c1nnnn1Cc1ccc(OC)cc1)N1CCN(c2ccccc2OC)CC1 (configuration not stated),-17%,?,?,-13%,-32%,21µM*
CCOC(=O)Cn1c(C)cc(COC)c(C#N)c1=O,-1%,-17%,-2%,17%,-3%,5.2µM*
O=C(O)COc1ccc(C(NC(=O)c2c(F)cccc2F)NC(=O)c2c(F)cccc2F)cc1,9%,-1%,-6%,9%,-5%,-20%
